# Laboratory results reported in PMC11006913.
# Positions count from the first letter of the chain named.
# What was measured:
# Experiment in all cases: PBM; 200 nM protein, PBS
# Conditions in all cases: dsDNA, one strand shown
# HOXB4 [1] = target: HOXB4 (Homo sapiens, UniProt P17483 148-234)
# HOXB9 [2] = target: HOXB9 (Homo sapiens, UniProt P17482 171-250, T197M)
# HOXA4 [3] = target: HOXA4 (Homo sapiens, UniProt Q00056 201-287, W262R)
# HOXC9 [4] = target: HOXC9 (Homo sapiens, UniProt P31274 178-260, K195R)
# Sequence of HOXC9 (Homo sapiens, UniProt P31274 178-260, K195R) (P31274 178-260 K195R): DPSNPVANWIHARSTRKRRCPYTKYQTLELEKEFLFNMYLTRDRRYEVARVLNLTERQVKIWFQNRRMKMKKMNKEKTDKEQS
# HOXA7 [5] = target: HOXA7 (Homo sapiens, UniProt P31268 116-202)
# Sequence of HOXA7 (Homo sapiens, UniProt P31268 116-202) (P31268 116-202): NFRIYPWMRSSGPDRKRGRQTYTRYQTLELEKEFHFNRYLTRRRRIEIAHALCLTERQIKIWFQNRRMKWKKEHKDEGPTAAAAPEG
# HOXC10 [6] = target: HOXC10 (Homo sapiens, UniProt Q9NYD6 254-340)
# Sequence of HOXC10 (Homo sapiens, UniProt Q9NYD6 254-340) (Q9NYD6 254-340): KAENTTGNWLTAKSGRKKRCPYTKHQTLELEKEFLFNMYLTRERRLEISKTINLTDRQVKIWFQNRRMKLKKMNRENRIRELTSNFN
# HOXB6 [7] = target: HOXB6 (Homo sapiens, UniProt P17509 132-218, K202E)
# Sequence of HOXB6 (Homo sapiens, UniProt P17509 132-218, K202E) (P17509 132-218 K202E): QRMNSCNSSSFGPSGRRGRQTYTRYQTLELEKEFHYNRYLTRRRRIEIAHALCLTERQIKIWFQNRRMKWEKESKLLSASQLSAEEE
# HOXA2 [8] = target: HOXA2 (Homo sapiens, UniProt O43364 129-215, R185T)
# Sequence of HOXA2 (Homo sapiens, UniProt O43364 129-215, R185T) (O43364 129-215 R185T): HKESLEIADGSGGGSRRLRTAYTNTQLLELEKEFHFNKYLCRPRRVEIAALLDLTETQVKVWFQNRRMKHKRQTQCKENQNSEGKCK
# HOXA4 [9] = target: HOXA4 (Homo sapiens, UniProt Q00056 201-287, R217L)
# Sequence of HOXA4 (Homo sapiens, UniProt Q00056 201-287, R217L) (Q00056 201-287 R217L): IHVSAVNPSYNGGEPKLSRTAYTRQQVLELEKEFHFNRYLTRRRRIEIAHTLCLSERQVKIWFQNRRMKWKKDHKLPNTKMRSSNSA
# HOXB9 [10] = target: HOXB9 (Homo sapiens, UniProt P17482 171-250)
# Sequence of HOXB9 (Homo sapiens, UniProt P17482 171-250) (P17482 171-250): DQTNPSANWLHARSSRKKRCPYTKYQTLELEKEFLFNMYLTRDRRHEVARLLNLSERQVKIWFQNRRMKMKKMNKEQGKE
# HOXB4 [11] = target: HOXB4 (Homo sapiens, UniProt P17483 148-234, V174I)
# Sequence of HOXB4 (Homo sapiens, UniProt P17483 148-234, V174I) (P17483 148-234 V174I): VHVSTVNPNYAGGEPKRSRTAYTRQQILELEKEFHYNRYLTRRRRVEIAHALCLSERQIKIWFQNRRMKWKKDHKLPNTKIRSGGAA
# HOXC9 [12] = target: HOXC9 (Homo sapiens, UniProt P31274 178-260)
# Sequence of HOXC9 (Homo sapiens, UniProt P31274 178-260) (P31274 178-260): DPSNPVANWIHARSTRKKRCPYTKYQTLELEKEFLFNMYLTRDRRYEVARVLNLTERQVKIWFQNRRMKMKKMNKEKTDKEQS
# HOXD13 [13] = target: HOXD13 (Homo sapiens, UniProt P35453 263-343, T313R)
# Sequence of HOXD13 (Homo sapiens, UniProt P35453 263-343, T313R) (P35453 263-343 T313R): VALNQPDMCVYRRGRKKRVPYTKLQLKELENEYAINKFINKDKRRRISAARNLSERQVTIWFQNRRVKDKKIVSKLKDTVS
# HOXC9 [14] = target: HOXC9 (Homo sapiens, UniProt P31274 178-260, R193K)
# Sequence of HOXC9 (Homo sapiens, UniProt P31274 178-260, R193K) (P31274 178-260 R193K): as the sequence (P31274 178-260) above, with R16K counted along it
# HOXA2 [15] = target: HOXA2 (Homo sapiens, UniProt O43364 129-215, R185K)
# Sequence of HOXA2 (Homo sapiens, UniProt O43364 129-215, R185K) (O43364 129-215 R185K): as the sequence (O43364 129-215 R185T) above, with T57K counted along it
# HOXD13 [16] = target: HOXD13 (Homo sapiens, UniProt P35453 263-343)
# Sequence of HOXD13 (Homo sapiens, UniProt P35453 263-343) (P35453 263-343): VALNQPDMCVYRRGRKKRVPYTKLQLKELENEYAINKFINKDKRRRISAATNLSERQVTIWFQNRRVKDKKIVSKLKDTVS
# HOXA4 [17] = target: HOXA4 (Homo sapiens, UniProt Q00056 201-287)
# Sequence of HOXA4 (Homo sapiens, UniProt Q00056 201-287) (Q00056 201-287): as the sequence (Q00056 201-287 R217L) above, with L17R counted along it
# HOXC10 [18] = target: HOXC10 (Homo sapiens, UniProt Q9NYD6 254-340, K271E)
# Sequence of HOXC10 (Homo sapiens, UniProt Q9NYD6 254-340, K271E) (Q9NYD6 254-340 K271E): as the sequence (Q9NYD6 254-340) above, with K18E counted along it
# VAX1 [19] = target: VAX1 (Homo sapiens, UniProt Q5SQQ9 86-172)
# Sequence of VAX1 (Homo sapiens, UniProt Q5SQQ9 86-172) (Q5SQQ9 86-172): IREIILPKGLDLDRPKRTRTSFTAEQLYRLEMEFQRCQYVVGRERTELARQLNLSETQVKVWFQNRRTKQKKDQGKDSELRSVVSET
# HOXD13 [20] = target: HOXD13 (Homo sapiens, UniProt P35453 263-343, T313A)
# Sequence of HOXD13 (Homo sapiens, UniProt P35453 263-343, T313A) (P35453 263-343 T313A): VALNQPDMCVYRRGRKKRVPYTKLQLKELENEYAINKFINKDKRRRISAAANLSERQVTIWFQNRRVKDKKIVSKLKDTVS
# HOXB9 [21] = target: HOXB9 (Homo sapiens, UniProt P17482 171-250, R186Q)
# Sequence of HOXB9 (Homo sapiens, UniProt P17482 171-250, R186Q) (P17482 171-250 R186Q): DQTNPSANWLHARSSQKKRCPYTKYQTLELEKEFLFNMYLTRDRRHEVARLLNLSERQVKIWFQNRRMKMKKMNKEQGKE
# HOXC9 [22] = target: HOXC9 (Homo sapiens, UniProt P31274 178-260, R222W)
# Sequence of HOXC9 (Homo sapiens, UniProt P31274 178-260, R222W) (P31274 178-260 R222W): as the sequence (P31274 178-260) above, with R45W counted along it
# VAX1 [23] = target: VAX1 (Homo sapiens, UniProt Q5SQQ9 86-172, T142I)
# Sequence of VAX1 (Homo sapiens, UniProt Q5SQQ9 86-172, T142I) (Q5SQQ9 86-172 T142I): as the sequence (Q5SQQ9 86-172) above, with T57I counted along it
# HOXA2 [24] = target: HOXA2 (Homo sapiens, UniProt O43364 129-215, Y150S)
# Sequence of HOXA2 (Homo sapiens, UniProt O43364 129-215, Y150S) (O43364 129-215 Y150S): as the sequence (O43364 129-215 R185T) above, with Y22S, T57R counted along it
# HOXA7 [25] = target: HOXA7 (Homo sapiens, UniProt P31268 116-202, W177C)
# Sequence of HOXA7 (Homo sapiens, UniProt P31268 116-202, W177C) (P31268 116-202 W177C): as the sequence (P31268 116-202) above, with W62C counted along it
# HOXA4 [26] = target: HOXA4 (Homo sapiens, UniProt Q00056 201-287, W262F)
# Sequence of HOXA4 (Homo sapiens, UniProt Q00056 201-287, W262F) (Q00056 201-287 W262F): as the sequence (Q00056 201-287 R217L) above, with L17R, W62F counted along it
# HOXA2 [27] = target: HOXA2 (Homo sapiens, UniProt O43364 129-215)
# Sequence of HOXA2 (Homo sapiens, UniProt O43364 129-215) (O43364 129-215): as the sequence (O43364 129-215 R185T) above, with T57R counted along it
# VAX1 [28] = target: VAX1 (Homo sapiens, UniProt Q5SQQ9 86-172, K157R)
# Sequence of VAX1 (Homo sapiens, UniProt Q5SQQ9 86-172, K157R) (Q5SQQ9 86-172 K157R): as the sequence (Q5SQQ9 86-172) above, with K72R counted along it
# HOXB6 [29] = target: HOXB6 (Homo sapiens, UniProt P17509 132-218)
# Sequence of HOXB6 (Homo sapiens, UniProt P17509 132-218) (P17509 132-218): as the sequence (P17509 132-218 K202E) above, with E71K counted along it
# VENTX [30] = target: T1, VENTX (Homo sapiens, UniProt O95231 78-163, R121Q)
# T1 sequence: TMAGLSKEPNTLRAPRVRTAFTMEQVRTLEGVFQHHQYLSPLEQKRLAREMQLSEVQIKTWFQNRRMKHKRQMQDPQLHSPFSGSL
# VENTX [31] = target: T2, VENTX (Homo sapiens, UniProt O95231 78-163)
# T2 sequence: T1 sequence with Q44R
# VENTX [32] = target: T3, VENTX (Homo sapiens, UniProt O95231 78-163, Y115F)
# T3 sequence: T1 sequence with Y38F, Q44R
# SHOX = SHOX (Homo sapiens, UniProt O15266 103-189, R173C)
# Sequence of SHOX (O15266 103-189 R173C): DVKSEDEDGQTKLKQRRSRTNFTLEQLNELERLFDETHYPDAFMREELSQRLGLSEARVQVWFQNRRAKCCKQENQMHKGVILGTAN
# Sequence of HOXB4 (Homo sapiens, UniProt P17483 148-234) (P17483 148-234): as the sequence (P17483 148-234 V174I) above, with I27V counted along it
# Sequence of HOXA4 (Homo sapiens, UniProt Q00056 201-287, W262R) (Q00056 201-287 W262R): as the sequence (Q00056 201-287 R217L) above, with L17R, W62R counted along it
# Sequence of HOXB9 (Homo sapiens, UniProt P17482 171-250, T197M) (P17482 171-250 T197M): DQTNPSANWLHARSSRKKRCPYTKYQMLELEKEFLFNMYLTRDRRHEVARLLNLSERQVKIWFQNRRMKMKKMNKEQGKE
sequence,measurement,setting,value
TCATTAAA,binding signal,HOXB4 [1],"13.1 upbm affinity estimate (log intensity, higher = more binding, comparable within an allelic series)"
same,binding signal,HOXB9 [2],"10.2 upbm affinity estimate (log intensity, higher = more binding, comparable within an allelic series)"
same,binding signal,HOXA4 [3],"10.8 upbm affinity estimate (log intensity, higher = more binding, comparable within an allelic series)"
same,binding signal,HOXC9 [4],"13 upbm affinity estimate (log intensity, higher = more binding, comparable within an allelic series)"
same,binding signal,HOXA7 [5],"11.6 upbm affinity estimate (log intensity, higher = more binding, comparable within an allelic series)"
same,binding signal,HOXC10 [6],"12.6 upbm affinity estimate (log intensity, higher = more binding, comparable within an allelic series)"
same,binding signal,HOXB6 [7],"10.1 upbm affinity estimate (log intensity, higher = more binding, comparable within an allelic series)"
same,binding signal,HOXA2 [8],"12.5 upbm affinity estimate (log intensity, higher = more binding, comparable within an allelic series)"
same,binding signal,HOXA4 [9],"12.5 upbm affinity estimate (log intensity, higher = more binding, comparable within an allelic series)"
same,binding signal,HOXB9 [10],"12.2 upbm affinity estimate (log intensity, higher = more binding, comparable within an allelic series)"
same,binding signal,HOXB4 [11],"13.8 upbm affinity estimate (log intensity, higher = more binding, comparable within an allelic series)"
same,binding signal,HOXC9 [12],"12.9 upbm affinity estimate (log intensity, higher = more binding, comparable within an allelic series)"
same,binding signal,HOXD13 [13],"10.8 upbm affinity estimate (log intensity, higher = more binding, comparable within an allelic series)"
same,binding signal,HOXC9 [14],"12.9 upbm affinity estimate (log intensity, higher = more binding, comparable within an allelic series)"
same,binding signal,HOXA2 [15],"13.1 upbm affinity estimate (log intensity, higher = more binding, comparable within an allelic series)"
same,binding signal,HOXD13 [16],"11.9 upbm affinity estimate (log intensity, higher = more binding, comparable within an allelic series)"
same,binding signal,HOXA4 [17],"13.9 upbm affinity estimate (log intensity, higher = more binding, comparable within an allelic series)"
same,binding signal,HOXC10 [18],"12.4 upbm affinity estimate (log intensity, higher = more binding, comparable within an allelic series)"
same,binding signal,VAX1 [19],"13 upbm affinity estimate (log intensity, higher = more binding, comparable within an allelic series)"
same,binding signal,HOXD13 [20],"11.7 upbm affinity estimate (log intensity, higher = more binding, comparable within an allelic series)"
same,binding signal,HOXB9 [21],"12 upbm affinity estimate (log intensity, higher = more binding, comparable within an allelic series)"
same,binding signal,HOXC9 [22],"11.2 upbm affinity estimate (log intensity, higher = more binding, comparable within an allelic series)"
same,binding signal,VAX1 [23],"13 upbm affinity estimate (log intensity, higher = more binding, comparable within an allelic series)"
same,binding signal,HOXA2 [24],"10.9 upbm affinity estimate (log intensity, higher = more binding, comparable within an allelic series)"
same,binding signal,HOXA7 [25],"9 upbm affinity estimate (log intensity, higher = more binding, comparable within an allelic series)"
same,binding signal,HOXA4 [26],"11.9 upbm affinity estimate (log intensity, higher = more binding, comparable within an allelic series)"
same,binding signal,HOXA2 [27],"12.3 upbm affinity estimate (log intensity, higher = more binding, comparable within an allelic series)"
same,binding signal,VAX1 [28],"12.9 upbm affinity estimate (log intensity, higher = more binding, comparable within an allelic series)"
same,binding signal,HOXB6 [29],"11.9 upbm affinity estimate (log intensity, higher = more binding, comparable within an allelic series)"
ACTCATTA,binding signal,HOXB4 [1],"13 upbm affinity estimate (log intensity, higher = more binding, comparable within an allelic series)"
same,binding signal,VENTX [30],"11.6 upbm affinity estimate (log intensity, higher = more binding, comparable within an allelic series)"
same,binding signal,HOXA4 [3],"10.7 upbm affinity estimate (log intensity, higher = more binding, comparable within an allelic series)"
same,binding signal,VENTX [31],"12.4 upbm affinity estimate (log intensity, higher = more binding, comparable within an allelic series)"
same,binding signal,VENTX [32],"11.7 upbm affinity estimate (log intensity, higher = more binding, comparable within an allelic series)"
same,binding signal,HOXA2 [8],"13 upbm affinity estimate (log intensity, higher = more binding, comparable within an allelic series)"
same,binding signal,HOXA4 [9],"12.1 upbm affinity estimate (log intensity, higher = more binding, comparable within an allelic series)"
same,binding signal,HOXB4 [11],"13.6 upbm affinity estimate (log intensity, higher = more binding, comparable within an allelic series)"
same,binding signal,SHOX,"9.29 upbm affinity estimate (log intensity, higher = more binding, comparable within an allelic series)"
same,binding signal,HOXA2 [15],"13.5 upbm affinity estimate (log intensity, higher = more binding, comparable within an allelic series)"
same,binding signal,HOXA4 [17],"13.8 upbm affinity estimate (log intensity, higher = more binding, comparable within an allelic series)"
same,binding signal,VAX1 [19],"13.2 upbm affinity estimate (log intensity, higher = more binding, comparable within an allelic series)"
same,binding signal,VAX1 [23],"13.1 upbm affinity estimate (log intensity, higher = more binding, comparable within an allelic series)"
same,binding signal,HOXA2 [24],"10.9 upbm affinity estimate (log intensity, higher = more binding, comparable within an allelic series)"
same,binding signal,HOXA4 [26],"11.7 upbm affinity estimate (log intensity, higher = more binding, comparable within an allelic series)"
same,binding signal,HOXA2 [27],"12.6 upbm affinity estimate (log intensity, higher = more binding, comparable within an allelic series)"
same,binding signal,VAX1 [28],"13.1 upbm affinity estimate (log intensity, higher = more binding, comparable within an allelic series)"
